# Test results as given in PMC7862700, “An all-to-all approach to the identification of sequence-specific readers for epigenetic DNA modifications on cytosine”.
# Tests used:
# Experiment in all cases: DAPPL (digital affinity profiling via proximity ligation, sequencing); 10 mM Tris-HCl pH 7.5, 50 mM NaCl, 1 mM DTT, 4% glycerol, room temperature, 30 min; GST-TFs on glutathione beads, 16-mer random dsDNA library, 0.1% formaldehyde crosslink after washing; high values mean tight binding
# FLI1 = target: T1, FLI1 (Homo sapiens, UniProt Q01543 1-452); details: protein: recombinant; tags: N-terminal GST; dsDNA, one strand shown
# T1 sequence: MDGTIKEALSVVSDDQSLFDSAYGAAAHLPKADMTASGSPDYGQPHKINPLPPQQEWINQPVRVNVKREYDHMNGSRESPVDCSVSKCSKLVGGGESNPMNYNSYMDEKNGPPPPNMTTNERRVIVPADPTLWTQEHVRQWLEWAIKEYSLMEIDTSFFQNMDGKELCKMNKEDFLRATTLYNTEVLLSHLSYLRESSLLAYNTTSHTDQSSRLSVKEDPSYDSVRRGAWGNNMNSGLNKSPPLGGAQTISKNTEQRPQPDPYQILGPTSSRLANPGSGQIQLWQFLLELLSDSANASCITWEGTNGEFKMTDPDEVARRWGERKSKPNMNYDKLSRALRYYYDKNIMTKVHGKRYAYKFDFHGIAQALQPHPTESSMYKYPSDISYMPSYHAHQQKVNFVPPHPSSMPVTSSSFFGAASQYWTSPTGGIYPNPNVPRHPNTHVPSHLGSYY
# Procedure, shortened: (§1)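 Binding signal is defined as a hexamer's read frequency for one factor over its frequency for the tag-only sample. To obtain reads, GST-fused human transcription factors were expressed in yeast, captured on glutathione beads, barcoded with DNA and pooled with that sample. Pools met 200 nmole of a 16-mer random double-stranded DNA library in Tris/NaCl/DTT/glycerol buffer for 30 min at room temperature before washing, 0.1% formaldehyde crosslinking, proximity ligation (BsaI/T4 ligase, 1 h, 37 °C), PCR and Illumina NextSeq500 sequencing.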
# ELK1 = target: T2, ELK1 (Homo sapiens, UniProt P19419 1-428); details: protein: recombinant; tags: N-terminal GST; dsDNA, one strand shown
# T2 sequence: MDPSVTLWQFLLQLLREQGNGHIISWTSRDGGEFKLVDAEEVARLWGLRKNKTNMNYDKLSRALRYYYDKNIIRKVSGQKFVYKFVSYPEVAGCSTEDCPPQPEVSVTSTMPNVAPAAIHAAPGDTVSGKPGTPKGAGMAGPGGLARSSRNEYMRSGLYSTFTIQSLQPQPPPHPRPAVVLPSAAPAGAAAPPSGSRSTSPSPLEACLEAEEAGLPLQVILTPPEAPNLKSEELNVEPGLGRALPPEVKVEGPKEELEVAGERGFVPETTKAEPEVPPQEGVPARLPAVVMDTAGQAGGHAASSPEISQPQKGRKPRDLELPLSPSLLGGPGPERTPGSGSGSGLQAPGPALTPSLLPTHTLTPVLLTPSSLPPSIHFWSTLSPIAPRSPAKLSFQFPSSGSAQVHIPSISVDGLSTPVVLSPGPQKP
# Procedure, shortened: as §1
# GABPA = target: T3, GABPA (Homo sapiens, UniProt Q06546 1-454); details: protein: recombinant; tags: N-terminal GST; dsDNA, one strand shown
# T3 sequence: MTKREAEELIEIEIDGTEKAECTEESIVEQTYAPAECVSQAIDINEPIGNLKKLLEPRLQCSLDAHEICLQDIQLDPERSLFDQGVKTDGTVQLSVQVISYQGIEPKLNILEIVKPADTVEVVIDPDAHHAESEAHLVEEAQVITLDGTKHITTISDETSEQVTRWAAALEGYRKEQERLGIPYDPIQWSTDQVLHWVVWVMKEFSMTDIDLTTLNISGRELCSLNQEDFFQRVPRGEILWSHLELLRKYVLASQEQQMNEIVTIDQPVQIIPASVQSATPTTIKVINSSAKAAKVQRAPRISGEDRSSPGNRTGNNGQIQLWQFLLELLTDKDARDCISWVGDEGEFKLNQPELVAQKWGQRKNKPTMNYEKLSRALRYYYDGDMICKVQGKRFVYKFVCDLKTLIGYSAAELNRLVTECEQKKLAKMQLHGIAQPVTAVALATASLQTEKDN
# Procedure, shortened: as §1
# ERG = target: T4, ERG (Homo sapiens, UniProt P11308 1-479); details: protein: recombinant; tags: N-terminal GST; dsDNA, one strand shown
# T4 sequence: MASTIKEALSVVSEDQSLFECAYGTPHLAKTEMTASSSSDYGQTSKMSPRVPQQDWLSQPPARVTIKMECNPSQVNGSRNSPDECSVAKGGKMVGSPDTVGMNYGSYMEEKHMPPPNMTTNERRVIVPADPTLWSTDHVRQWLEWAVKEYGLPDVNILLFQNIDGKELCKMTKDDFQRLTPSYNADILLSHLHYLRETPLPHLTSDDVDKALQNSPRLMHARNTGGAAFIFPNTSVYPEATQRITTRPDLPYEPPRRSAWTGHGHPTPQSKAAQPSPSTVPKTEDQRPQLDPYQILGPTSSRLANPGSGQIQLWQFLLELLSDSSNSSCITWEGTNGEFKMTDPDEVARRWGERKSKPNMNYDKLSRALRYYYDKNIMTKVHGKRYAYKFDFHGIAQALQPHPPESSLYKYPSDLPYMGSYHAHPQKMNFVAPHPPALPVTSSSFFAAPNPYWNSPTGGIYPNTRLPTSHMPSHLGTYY
# Procedure, shortened: as §1
# ELF1 = ELF1 (Homo sapiens, UniProt P32519 1-619); details: protein: recombinant; tags: N-terminal GST; dsDNA, one strand shown
# Chain of ELF1 (P32519 whole entry): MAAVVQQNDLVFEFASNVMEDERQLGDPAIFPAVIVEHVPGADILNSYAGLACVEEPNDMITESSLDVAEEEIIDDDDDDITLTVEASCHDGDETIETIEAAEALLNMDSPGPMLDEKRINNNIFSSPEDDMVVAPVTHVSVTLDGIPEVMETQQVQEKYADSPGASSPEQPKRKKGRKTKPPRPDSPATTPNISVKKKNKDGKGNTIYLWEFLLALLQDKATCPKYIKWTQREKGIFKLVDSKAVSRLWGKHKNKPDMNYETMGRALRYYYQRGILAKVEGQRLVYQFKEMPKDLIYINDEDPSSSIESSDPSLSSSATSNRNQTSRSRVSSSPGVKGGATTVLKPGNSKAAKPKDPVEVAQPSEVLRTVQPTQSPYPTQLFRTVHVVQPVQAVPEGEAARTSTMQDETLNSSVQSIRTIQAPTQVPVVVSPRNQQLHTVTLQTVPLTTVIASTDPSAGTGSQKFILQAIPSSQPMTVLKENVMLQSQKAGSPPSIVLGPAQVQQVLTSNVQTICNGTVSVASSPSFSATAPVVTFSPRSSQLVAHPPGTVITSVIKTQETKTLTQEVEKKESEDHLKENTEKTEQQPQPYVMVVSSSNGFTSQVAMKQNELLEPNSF
# Procedure, shortened: as §1
# EHF = target: T5, EHF (Homo sapiens, UniProt Q9NZC4 1-300); details: protein: recombinant; tags: N-terminal GST; dsDNA, one strand shown
# T5 sequence: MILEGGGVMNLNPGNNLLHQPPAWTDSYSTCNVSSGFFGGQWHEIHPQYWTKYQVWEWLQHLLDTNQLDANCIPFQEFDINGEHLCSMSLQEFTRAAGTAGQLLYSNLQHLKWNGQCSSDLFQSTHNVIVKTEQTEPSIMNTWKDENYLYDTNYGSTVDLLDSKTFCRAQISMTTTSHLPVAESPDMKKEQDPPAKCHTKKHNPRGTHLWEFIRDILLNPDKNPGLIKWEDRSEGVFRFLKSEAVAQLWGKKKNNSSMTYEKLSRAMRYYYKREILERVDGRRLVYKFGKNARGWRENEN
# Procedure, shortened: as §1
# SPI1 = SPI1 (Homo sapiens, UniProt P17947 1-270); details: protein: recombinant; tags: N-terminal GST; dsDNA, one strand shown
# Procedure, shortened: as §1
# SPIB = SPIB (Homo sapiens, UniProt Q01892 1-262); details: protein: recombinant; tags: N-terminal GST; dsDNA, one strand shown
# Chain of SPIB (Q01892 whole entry): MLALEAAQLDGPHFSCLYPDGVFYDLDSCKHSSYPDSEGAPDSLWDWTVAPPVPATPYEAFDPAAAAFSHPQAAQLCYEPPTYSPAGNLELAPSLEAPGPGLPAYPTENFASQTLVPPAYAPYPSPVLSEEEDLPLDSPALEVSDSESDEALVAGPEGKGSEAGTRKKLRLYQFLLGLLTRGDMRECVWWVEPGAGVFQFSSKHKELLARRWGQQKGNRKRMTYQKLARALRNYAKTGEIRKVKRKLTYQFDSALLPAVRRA
# Procedure, shortened: as §1
# ELK3 = target: T6, ELK3 (Homo sapiens, UniProt P41970 1-407); details: protein: recombinant; tags: N-terminal GST; dsDNA, one strand shown
# T6 sequence: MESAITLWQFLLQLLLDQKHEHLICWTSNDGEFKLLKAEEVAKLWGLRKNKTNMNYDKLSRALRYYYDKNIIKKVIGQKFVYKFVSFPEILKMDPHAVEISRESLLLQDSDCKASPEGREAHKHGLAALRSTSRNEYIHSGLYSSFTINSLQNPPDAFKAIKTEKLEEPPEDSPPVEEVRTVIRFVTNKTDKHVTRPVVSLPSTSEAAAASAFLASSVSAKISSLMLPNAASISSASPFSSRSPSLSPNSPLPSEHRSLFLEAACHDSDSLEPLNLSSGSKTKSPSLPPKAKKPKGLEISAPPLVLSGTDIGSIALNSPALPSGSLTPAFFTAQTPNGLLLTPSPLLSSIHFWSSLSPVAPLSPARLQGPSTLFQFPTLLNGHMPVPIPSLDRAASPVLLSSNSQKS
# Procedure, shortened: as §1
# FEV = target: T7, FEV (Homo sapiens, UniProt Q99581 1-238); details: protein: recombinant; tags: N-terminal GST; dsDNA, one strand shown
# T7 sequence: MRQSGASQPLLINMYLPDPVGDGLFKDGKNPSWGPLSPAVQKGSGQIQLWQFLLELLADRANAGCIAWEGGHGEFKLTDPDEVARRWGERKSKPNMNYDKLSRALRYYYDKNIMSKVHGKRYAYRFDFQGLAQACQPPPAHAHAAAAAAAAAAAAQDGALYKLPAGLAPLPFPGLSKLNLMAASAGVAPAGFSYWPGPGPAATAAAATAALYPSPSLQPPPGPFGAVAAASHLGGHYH
# Procedure, shortened: as §1
# ETV5 = ETV5 (Homo sapiens, UniProt P41161 1-510); details: protein: recombinant; tags: N-terminal GST; dsDNA, one strand shown
# Chain of ETV5 (P41161 whole entry): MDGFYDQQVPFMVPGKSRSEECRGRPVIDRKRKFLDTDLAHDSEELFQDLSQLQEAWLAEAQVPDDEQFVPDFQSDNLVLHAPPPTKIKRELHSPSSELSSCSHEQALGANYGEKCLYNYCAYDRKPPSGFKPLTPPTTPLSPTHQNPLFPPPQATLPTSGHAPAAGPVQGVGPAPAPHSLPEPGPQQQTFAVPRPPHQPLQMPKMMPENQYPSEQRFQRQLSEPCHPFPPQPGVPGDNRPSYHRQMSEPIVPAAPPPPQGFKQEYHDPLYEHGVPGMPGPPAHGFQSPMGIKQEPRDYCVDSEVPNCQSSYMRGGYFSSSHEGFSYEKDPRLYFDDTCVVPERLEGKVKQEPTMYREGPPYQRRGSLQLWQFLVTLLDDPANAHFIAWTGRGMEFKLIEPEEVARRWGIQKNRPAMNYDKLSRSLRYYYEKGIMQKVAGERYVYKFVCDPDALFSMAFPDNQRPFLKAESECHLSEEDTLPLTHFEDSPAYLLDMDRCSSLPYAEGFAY
# Procedure, shortened: as §1
# HSF1 = HSF1 (Homo sapiens, UniProt Q00613 1-529); details: protein: recombinant; tags: N-terminal GST; chain copies: 3; dsDNA, one strand shown
# Chain of HSF1 (Q00613 whole entry): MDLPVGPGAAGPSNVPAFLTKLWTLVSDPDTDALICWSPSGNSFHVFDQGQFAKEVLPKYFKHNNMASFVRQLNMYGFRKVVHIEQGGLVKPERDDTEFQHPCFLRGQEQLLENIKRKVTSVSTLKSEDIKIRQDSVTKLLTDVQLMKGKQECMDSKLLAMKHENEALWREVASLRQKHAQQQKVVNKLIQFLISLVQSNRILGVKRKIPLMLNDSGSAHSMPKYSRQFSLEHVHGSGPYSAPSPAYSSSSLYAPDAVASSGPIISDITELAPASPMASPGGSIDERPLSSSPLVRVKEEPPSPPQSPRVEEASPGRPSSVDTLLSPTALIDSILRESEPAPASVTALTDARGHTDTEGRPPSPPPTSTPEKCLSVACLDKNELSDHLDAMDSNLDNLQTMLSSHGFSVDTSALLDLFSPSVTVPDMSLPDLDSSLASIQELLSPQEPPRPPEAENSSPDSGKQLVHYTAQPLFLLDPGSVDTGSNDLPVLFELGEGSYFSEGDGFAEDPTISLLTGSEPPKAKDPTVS
# Procedure, shortened: as §1
# SPIC = target: T8, SPIC (Homo sapiens, UniProt Q8N5J4 1-248); details: protein: recombinant; tags: N-terminal GST; dsDNA, one strand shown
# T8 sequence: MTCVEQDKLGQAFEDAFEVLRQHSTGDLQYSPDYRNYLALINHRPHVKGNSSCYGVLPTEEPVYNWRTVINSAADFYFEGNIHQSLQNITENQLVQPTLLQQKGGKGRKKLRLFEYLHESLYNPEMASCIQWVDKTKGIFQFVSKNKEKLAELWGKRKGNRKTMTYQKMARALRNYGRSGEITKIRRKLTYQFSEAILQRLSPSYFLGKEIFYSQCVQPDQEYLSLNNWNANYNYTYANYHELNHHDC
# Procedure, shortened: as §1
# ELF4 = ELF4 (Homo sapiens, UniProt Q99607 1-663); details: protein: recombinant; tags: N-terminal GST; dsDNA, one strand shown
# Chain of ELF4 (Q99607 whole entry): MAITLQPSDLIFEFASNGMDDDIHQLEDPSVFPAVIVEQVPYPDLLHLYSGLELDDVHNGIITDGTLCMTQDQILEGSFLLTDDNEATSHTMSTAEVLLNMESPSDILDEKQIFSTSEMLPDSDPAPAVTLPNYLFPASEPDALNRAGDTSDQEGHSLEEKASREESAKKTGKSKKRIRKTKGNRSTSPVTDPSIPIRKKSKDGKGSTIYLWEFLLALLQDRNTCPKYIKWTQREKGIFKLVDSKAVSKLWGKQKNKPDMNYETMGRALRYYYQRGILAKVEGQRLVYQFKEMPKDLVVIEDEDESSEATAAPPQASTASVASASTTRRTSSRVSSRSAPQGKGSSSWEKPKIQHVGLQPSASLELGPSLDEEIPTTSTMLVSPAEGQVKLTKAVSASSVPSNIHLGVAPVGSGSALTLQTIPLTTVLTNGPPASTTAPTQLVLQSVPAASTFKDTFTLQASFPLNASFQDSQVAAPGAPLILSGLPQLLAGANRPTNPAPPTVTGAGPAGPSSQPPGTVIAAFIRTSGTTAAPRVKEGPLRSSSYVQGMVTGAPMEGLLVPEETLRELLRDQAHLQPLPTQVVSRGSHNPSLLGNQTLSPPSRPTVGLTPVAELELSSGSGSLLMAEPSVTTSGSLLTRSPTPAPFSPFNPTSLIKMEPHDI
# Procedure, shortened: as §1
# ELK4 = target: T9, ELK4 (Homo sapiens, UniProt P28324-2 1-405); details: protein: recombinant; tags: N-terminal GST; dsDNA, one strand shown
# T9 sequence: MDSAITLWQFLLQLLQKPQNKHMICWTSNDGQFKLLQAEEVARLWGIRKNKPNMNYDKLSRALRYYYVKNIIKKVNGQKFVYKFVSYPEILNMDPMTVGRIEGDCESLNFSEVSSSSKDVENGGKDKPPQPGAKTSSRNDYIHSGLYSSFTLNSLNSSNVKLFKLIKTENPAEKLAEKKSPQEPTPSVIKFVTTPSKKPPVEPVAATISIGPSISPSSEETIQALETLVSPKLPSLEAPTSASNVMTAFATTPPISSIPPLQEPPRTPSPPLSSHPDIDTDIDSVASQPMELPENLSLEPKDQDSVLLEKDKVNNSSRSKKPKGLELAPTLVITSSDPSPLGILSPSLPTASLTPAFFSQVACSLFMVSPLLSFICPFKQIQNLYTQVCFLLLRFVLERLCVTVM
# Procedure, shortened: as §1
# ETV2 = target: T10, ETV2 (Homo sapiens, UniProt O00321 1-342); details: protein: recombinant; tags: N-terminal GST; dsDNA, one strand shown
# T10 sequence: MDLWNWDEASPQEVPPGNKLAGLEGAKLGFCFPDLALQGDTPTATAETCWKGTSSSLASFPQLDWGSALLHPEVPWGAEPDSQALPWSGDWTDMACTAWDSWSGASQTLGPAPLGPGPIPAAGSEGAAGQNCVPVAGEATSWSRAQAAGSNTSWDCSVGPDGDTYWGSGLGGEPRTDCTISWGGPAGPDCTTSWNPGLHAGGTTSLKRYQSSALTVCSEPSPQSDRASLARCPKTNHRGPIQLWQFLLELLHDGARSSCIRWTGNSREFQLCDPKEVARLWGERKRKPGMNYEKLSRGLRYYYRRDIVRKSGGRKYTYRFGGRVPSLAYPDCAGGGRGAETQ
# Procedure, shortened: as §1
# ELF3 = target: T11, ELF3 (Homo sapiens, UniProt P78545 1-371); details: protein: recombinant; tags: N-terminal GST; dsDNA, one strand shown
# T11 sequence: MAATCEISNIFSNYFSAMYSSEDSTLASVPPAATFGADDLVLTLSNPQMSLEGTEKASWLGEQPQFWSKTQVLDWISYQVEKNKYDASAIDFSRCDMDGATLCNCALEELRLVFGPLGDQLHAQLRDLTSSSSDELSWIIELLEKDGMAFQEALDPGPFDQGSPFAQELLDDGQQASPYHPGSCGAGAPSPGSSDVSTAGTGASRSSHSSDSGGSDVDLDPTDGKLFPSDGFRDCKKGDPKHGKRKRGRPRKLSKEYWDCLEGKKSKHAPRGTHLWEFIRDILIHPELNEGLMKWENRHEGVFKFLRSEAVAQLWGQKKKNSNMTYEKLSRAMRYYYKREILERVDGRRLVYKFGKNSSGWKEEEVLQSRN
# Procedure, shortened: as §1
# CRX = CRX (Homo sapiens, UniProt O43186 1-299); details: protein: recombinant; tags: N-terminal GST; dsDNA, one strand shown
# Chain of CRX (O43186 whole entry): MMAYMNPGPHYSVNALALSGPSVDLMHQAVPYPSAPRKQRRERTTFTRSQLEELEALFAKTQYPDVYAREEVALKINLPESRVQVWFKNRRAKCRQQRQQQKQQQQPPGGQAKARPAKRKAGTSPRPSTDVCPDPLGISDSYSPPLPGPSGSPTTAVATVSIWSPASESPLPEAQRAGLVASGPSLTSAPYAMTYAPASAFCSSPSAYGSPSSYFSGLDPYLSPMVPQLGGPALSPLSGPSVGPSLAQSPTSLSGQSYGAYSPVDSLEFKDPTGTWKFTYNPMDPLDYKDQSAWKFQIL
# Procedure, shortened: as §1
# ETV1 = ETV1 (Homo sapiens, UniProt P50549 1-477); details: protein: recombinant; tags: N-terminal GST; dsDNA, one strand shown
# Chain of ETV1 (P50549 whole entry): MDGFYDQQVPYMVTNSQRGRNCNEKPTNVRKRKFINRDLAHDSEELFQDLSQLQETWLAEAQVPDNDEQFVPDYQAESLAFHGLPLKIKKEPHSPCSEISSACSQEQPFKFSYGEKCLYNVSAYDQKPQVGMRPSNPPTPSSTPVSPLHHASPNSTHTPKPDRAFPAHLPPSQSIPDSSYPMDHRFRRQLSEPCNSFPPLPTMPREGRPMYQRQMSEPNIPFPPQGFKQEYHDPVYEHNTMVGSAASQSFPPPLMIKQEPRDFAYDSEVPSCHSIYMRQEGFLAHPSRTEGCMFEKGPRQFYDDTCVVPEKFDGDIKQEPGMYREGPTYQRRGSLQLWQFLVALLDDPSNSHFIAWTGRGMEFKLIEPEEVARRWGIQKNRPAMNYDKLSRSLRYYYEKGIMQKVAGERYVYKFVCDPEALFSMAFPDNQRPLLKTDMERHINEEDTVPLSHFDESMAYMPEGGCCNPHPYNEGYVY
# Procedure, shortened: as §1
sequence,measurement,setting,value
CTTCGA,binding signal,FLI1,"1.4 fold enrichment (6-mer frequency, TF over GST control)"
same,binding signal,ELK1,"1.33 fold enrichment (6-mer frequency, TF over GST control)"
same,binding signal,GABPA,"1.25 fold enrichment (6-mer frequency, TF over GST control)"
same,binding signal,ERG,"1.49 fold enrichment (6-mer frequency, TF over GST control)"
same,binding signal,ELF1,"1.41 fold enrichment (6-mer frequency, TF over GST control)"
same,binding signal,EHF,"1.19 fold enrichment (6-mer frequency, TF over GST control)"
same,binding signal,SPI1,"1.3 fold enrichment (6-mer frequency, TF over GST control)"
same,binding signal,SPIB,"1.31 fold enrichment (6-mer frequency, TF over GST control)"
same,binding signal,ELK3,"1.57 fold enrichment (6-mer frequency, TF over GST control)"
same,binding signal,FEV,"1.35 fold enrichment (6-mer frequency, TF over GST control)"
same,binding signal,ETV5,"1.4 fold enrichment (6-mer frequency, TF over GST control)"
same,binding signal,HSF1,"2.52 fold enrichment (6-mer frequency, TF over GST control)"
same,binding signal,SPIC,"1.42 fold enrichment (6-mer frequency, TF over GST control)"
same,binding signal,ELF4,"1.4 fold enrichment (6-mer frequency, TF over GST control)"
same,binding signal,ELK4,"1.3 fold enrichment (6-mer frequency, TF over GST control)"
same,binding signal,ETV2,"1.38 fold enrichment (6-mer frequency, TF over GST control)"
same,binding signal,ELF3,"1.42 fold enrichment (6-mer frequency, TF over GST control)"
same,binding signal,CRX,"1.49 fold enrichment (6-mer frequency, TF over GST control)"
same,binding signal,ETV1,"1.35 fold enrichment (6-mer frequency, TF over GST control)"
